Source: PubChem BioAssay (National Center for Advancing Translational Sciences (NCATS))
IMPase Li cell: membrane-permeable IMPase blocker, potentiated with lithium; CHO-M1 cells, IP1 TR-FRET (IP-One), carbachol + lithium; Potency, µM (highest dose often 59.4 µM), inactives show top-dose activity, negative = IMPase inhibition, most hits filed as inhibitors; hit rate 0.35% among 210,000; active = well fitted curve in the direction sought with a large enough effect; inconclusive = small, poorly fitted or top-dose-only effect, or another doubt; inactive = no such curve, though single readings can be large; an effect the other way counts as inactive or inconclusive;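 also: IP1 builds up when IMPase is blocked and the TR-FRET signal falls; potency is read from the fitted curve at half-maximal effect; plate controls were basal vehicle for no effect and high inhibitor control for full effect; nearly all actives have a fitted effect of over 50% in size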
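Readout is a homogeneous TR-FRET IP1 immunoassay (Ex 320, Em 665 and 620), where raised cytosolic IP1 lowers signal. Cells were CHO-M1 treated 30 min at 37C with test compounds plus a little lithium; AC50 values came from Hill-equation fitting.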
ALDH1A1 block: blocks purified human ALDH1A1 activity; P00352; Purified ALDH1A1, NADH fluorescence, propionaldehyde substrate; Potency, µM (titrated, usually from 75.3 µM), for inactives: top-dose activity, negative = inhibition, actives largely listed as inhibitors; hit rate 7.3% among 220,000; AID 1030;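 also: potency is read from the fitted curve at half-maximal effect; plate controls were no enzyme wells and a reference inhibitor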
HPGD block: blocks human HPGD enzyme activity | P15428 | purified HPGD, NADH fluorescence kinetic, PGE2 substrate | Potency, µM, for inactives: at the highest dose activity change, negative = inhibition, hits mostly inhibitors | hit rate 4.3% among 150,000 | AID 894; also: potency is read from the fitted curve at half-maximal effect
Target sequence (P15428 whole entry, looked up): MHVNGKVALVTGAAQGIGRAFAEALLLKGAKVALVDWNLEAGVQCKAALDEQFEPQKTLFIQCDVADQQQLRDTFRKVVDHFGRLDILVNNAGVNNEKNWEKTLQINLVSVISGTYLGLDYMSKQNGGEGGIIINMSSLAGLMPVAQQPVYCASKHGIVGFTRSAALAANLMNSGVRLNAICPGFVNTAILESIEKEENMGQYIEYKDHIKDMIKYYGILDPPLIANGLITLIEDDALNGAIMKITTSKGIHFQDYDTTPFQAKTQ
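NADH formation kinetics: reaction with 30 uM PGE2 and 1 mM NAD+ (final), 20 nM enzyme, Tris-HCl pH 8 with Tween 20, after 15 min compound preincubation at room temperature. Fluorescence change, last versus first of five reads.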
IMPase cell inh: cell-permeable inhibitors of inositol monophosphatase (IMPase). 120,000 tested, under 10 active. inhibition (IP1 accumulation), % at 46.1 µM. P97697. CHO-M1 cells, IP1 accumulation, HTRF TR-FRET ratio. AID 901; active = well fitted curve in the direction sought with a large enough effect in the signal ratio, not every such curve was filed as active; inconclusive = small, poorly fitted or top-dose-only effect, or a change in a side signal; inactive = no such curve, though single readings can be large or run the other way; the % refers to the signal ratio;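 also: cells stimulated with carbachol in lithium chloride buffer; plate controls were DMSO basal wells for no effect and reference inhibitor wells for full effect; higher means more IMPase inhibition seen as more IP1 and lower FRET ratio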
Target sequence (P97697 whole entry, looked up): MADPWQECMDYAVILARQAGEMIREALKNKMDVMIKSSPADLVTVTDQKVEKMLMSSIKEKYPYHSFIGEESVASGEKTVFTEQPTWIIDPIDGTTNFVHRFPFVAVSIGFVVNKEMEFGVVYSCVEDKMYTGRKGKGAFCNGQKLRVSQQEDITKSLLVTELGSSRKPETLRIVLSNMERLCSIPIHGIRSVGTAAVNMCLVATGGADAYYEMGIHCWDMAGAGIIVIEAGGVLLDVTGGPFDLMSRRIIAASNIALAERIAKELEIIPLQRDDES
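Seeded CHO-M1 cells were dosed with compound at up to 46 uM, stimulated with carbachol for 30 min, then lysed in IP-One detection reagents. Higher IP1 lowers the TR-FRET signal.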
NPSR antagonist: antagonists of human neuropeptide S receptor cAMP signaling; Q6W5P4; CHO-NPSR cells, cAMP TR-FRET, antagonist mode; Potency, µM (highest dose often 38.3 µM), inactives show at the top dose activity change, negative = inhibition, most hits filed as inhibitors; hit rate 1% among 220,000; AID 1461; active = well fitted curve in the direction sought with a large enough effect; inconclusive = small, poorly fitted or top-dose-only effect, or another doubt; inactive = no such curve, though single readings can be large; an effect the other way counts as inactive or inconclusive; also: potency is read from the fitted curve at half-maximal effect; nearly all actives have a fitted effect of over 50% in size
PNC inhibitor: inhibitors of perinucleolar compartment assembly. PC3M PTB-GFP, PNC prevalence imaging, 16 h; hits give low values. activity change (PNC), negative = inhibition, % at 10 µM. hit rate 3.1% among 140,000. AID 2417;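 active = readout at or below -70, meaning at least 70% loss of cells showing the perinucleolar compartment, a nuclear body marking cancer cells; inconclusive = readout between -30 and a set limit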;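 also: plate controls were DMSO wells for no effect and camptothecin positive control wells for full effect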
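Compounds are pinned in duplicate onto adhered PC3M cells stably expressing GFP-tagged PTB and incubated 16 h at 37 C. Cells are then fixed, nuclei stained with Hoechst, and PNC-positive cells counted.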
An asterisk follows results filed as active; ? = inconclusive; . = no result shown; [ ] = remark or other dose. Rows were chosen to be rich in hits. Some 11% of all compounds tested hit in one or more screens of this group. Unless noted, calls follow the shape of the dose curve; as a rule, active = well fitted inhibition curve with a large enough effect (not every such curve was filed as active); inconclusive = small, poorly fitted or top-dose-only effect, or another doubt; inactive = no such curve, though single readings can be large or run the other way. Unless noted, % is scaled to controls: 0 for no effect and ±100 for the full control effect.

SMILES | IMPase Li cell | ALDH1A1 block | HPGD block | IMPase cell inh | NPSR antagonist | PNC inhibitor
Nc1nc(F)cc(N2CCCCCC2)n1 | -5.5% | 9.6% | . | . | 2.1% | .
O=C(CC1SC(=Nc2ccccc2)N(CCc2ccccn2)C1=O)Nc1ccc(F)cc1 (configuration not stated) | -0.8% | -13.6% | -17.1% | . | -8.1% | ?
O=C(NCc1ccc2c(c1)OCO2)c1cccc(C(=O)NCc2ccc3c(c2)OCO3)c1 | 26.9%[38.3 µM] | -7.6% | -14.9% | 7.1 | -21.1%[46.1 µM] | 7.8
O=C1/C(=C/c2cccs2)N=C(c2cccs2)N1Nc1ccccc1 | 34.2%[38.3 µM] | ? | -4.7% | 3.6 | ? | 28.6
CCN(CC)C(=O)C(=O)c1cn(CC(=O)N2CCc3ccccc3C2)c2ccccc12 | 6.9% | 0.708µM* | . | . | -11.5% | .
CCCCC(O)CN1CCC(c2ccccc2)CC1 (configuration not stated) | 26.1%[38.3 µM] | 6.3% | 1.4% | 1.7 | -7.0%[46.1 µM] | 7.1
CCCOc1ccc(C(=O)OCC(=O)c2c(N)n(C)c(=O)n(C)c2=O)cc1OCC | 0.0% | 2.7% | . | . | -28.4% | .
O=C1Nc2ccccc2SC(c2ccccc2)C1O (configuration not stated) | -9.0%[38.3 µM] | -13.3% | 28.2µM* | 4.0 | -14.3%[46.1 µM] | ?
c1ccc(-c2noc(CSc3nnnn3C3CCCCC3)n2)cc1 | 17.7%[38.3 µM] | 3.16µM* | -23.5% | 9.0 | -25.8%[46.1 µM] | -12.3
C=CCOc1ccc(C(=O)N(Cc2ccc(N(C)C)cc2)C2CCS(=O)(=O)C2)cc1 (configuration not stated) | 10.5%[38.3 µM] | 10µM* | -15.0% | -5.5 | -14.8%[46.1 µM] | 32.6
CCOC(=O)c1ccc(NC(=O)CSc2nnc(CNc3ccc(C)cc3)n2C)cc1 | 2.3% | 0.8% | -12.4% | 5.8 | -6.9%[46.1 µM] | -100.0*
CC1CCc2sc(C(=O)OCC(=O)NCc3ccccc3)cc2C1 (configuration not stated) | . | 3.7% | . | -0.6 | 2.0%[46.1 µM] | -94.4*
COC(=O)c1[nH]c2cccc(OC)c2c1NC(=O)CCN1CCN(c2cccc(Cl)c2)CC1 | -0.7%[38.3 µM] | -15.5% | ? | -4.4 | -15.8%[46.1 µM] | 3.6
Cc1ccc(C)c(-n2c(N)c(C(N)=O)sc2=S)c1 | 5.3%[38.3 µM] | -4.1% | ? | -3.4 | -21.2%[46.1 µM] | ?
OC1(c2cccc(C(F)(F)F)c2)CCN(c2ccc(-c3ccccc3)nn2)CC1 | 2.1% | -3.8% | -10.7% | 6.2 | -4.5%[46.1 µM] | ?
O=S(=O)(Cc1ccccc1)N1CCN(Cc2ccccc2)CC1 | 2.4%[38.3 µM] | 12.2% | -10.7% | -0.2 | -10.9%[46.1 µM] | 4.2
Cc1cc(C)cc(OCc2nnc(SCC(=O)c3ccc(Br)cc3)o2)c1 | 8.3%[38.3 µM] | ? | -11.6% | -5.6 | -11.7%[46.1 µM] | 38.0
Cc1nc(NC(=O)c2oc3ccccc3c2C)sc1C(=O)N(C)C | 4.7% | -10.2% | 31.6µM* | -3.1 | -12.9%[46.1 µM] | 9.5
CCOc1ccc(/C=C(\C#N)C(=O)Nc2sc3c(c2C(=O)OC)C(C(=O)OC)CC3)cc1OC (configuration not stated) | . | . | . | -6.8 | . | .
O=C(O)c1cc([N+](=O)[O-])c(NCCC2=CCCCC2)c([N+](=O)[O-])c1 | 9.4% | 10µM* | . | . | -22.5% | .
Cn1c(=O)c2c(nc(SCC(=O)O)n2Cc2cc3c(cc2Cl)OCO3)n(C)c1=O | 13.5%[38.3 µM] | 35.5µM* | 25.1µM* | 4.3 | 4.2%[46.1 µM] | 58.2
COc1ccccc1/C=N/NC(=O)c1ccc(NC(=O)c2cccc([N+](=O)[O-])c2)cc1 | 0.9% | 7.94µM* | . | . | -9.9% | .
C=C(Br)Cn1c(CC)nc2ccccc21 | 7.5%[38.3 µM] | 0.7% | -13.9% | 3.7 | -13.5%[46.1 µM] | 11.6
COc1ccccc1N(C(C)=O)c1nc(C)cc(C)c1C#N | 3.4% | 2.8% | -4.1% | ? | 1.6%[46.1 µM] | ?
N#Cc1c(NC(=O)C2CC=CCC2C(=O)O)sc2c1CCCCCC2 (configuration not stated) | -9.5% | ? | 17.8µM* | . | -26.8% | ?
SMILES | IMPase Li cell | ALDH1A1 block | HPGD block | IMPase cell inh | NPSR antagonist | PNC inhibitor
Cc1ccc2nc(NC(=O)Cc3cccs3)sc2c1 | 24.2%[38.3 µM] | 7.94µM* | -21.3% | -1.7 | -16.6%[46.1 µM] | 50.5
CCN(CC)c1ccc(NC(=O)CSc2nc(C)cc(=O)[nH]2)cc1 | 6.8%[38.3 µM] | 9.7% | -1.5% | 16.3 | -18.1%[46.1 µM] | -9.5
CC(C)OCCCNC(=O)C1CCC(CNS(=O)(=O)c2ccccc2)CC1 (configuration not stated) | -5.4% | 3.55µM* | ? | . | 0.4% | 7.0
Cc1ccc(CNC(=O)C2c3ccccc3C(=O)N3CCc4ccccc4C23)o1 (configuration not stated) | -1.6%[38.3 µM] | 25.1µM* | -25.6% | 5.0 | -23.5%[46.1 µM] | -23.1
O=c1[nH]c2cccnc2c2ccsc12 | 4.4% | -7.8% | . | . | -18.2% | .
N=C1C(c2nc3ccccc3c(=O)[nH]2)=C(O)CN1c1ccccc1 | 21.4%[38.3 µM] | ? | ? | -3.1 | -12.8%[46.1 µM] | ?
Cc1ccc(CNC(=O)C(=O)NCC2OCCN2S(=O)(=O)c2cccs2)cc1 (configuration not stated) | 3.5% | ? | -5.2% | . | 8.1% | 44.6
COCCNC(=S)N/N=C(\C)c1ccccc1O | 0.4% | -3.7% | -22.8% | . | -22.8% | ?
Cc1cc(C)nc(N2CCCC(C(=O)NNC(=O)c3ccncc3)C2)n1 (configuration not stated) | . | . | . | . | 12.7% | .
O=C(Cn1c(NCCCO)nc2ccccc21)c1cccc(Br)c1 | 13.3%[38.3 µM] | 28.2µM* | -25.4% | -8.5 | -2.2%[46.1 µM] | 27.2
CCCn1c(NC(=O)c2cccc(C)c2C)nc2ccccc21 | 22.4%[38.3 µM] | -6.7% | -12.4% | 12.8 | -11.9%[46.1 µM] | 6.7
CC(=O)OC(C(=O)c1ccccc1)c1ccccc1 (configuration not stated) | 9.2% | 22.4µM* | -14.7% | . | . | .
C=CCOc1ccc(CN(C)CC(=O)N(CC(C)C)c2c(N)n(CC(C)C)c(=O)[nH]c2=O)cc1 | 5.9%[38.3 µM] | -12.6% | -8.2% | 2.2[1.84 µM] | 19.0%[46.1 µM] | -101.1*
Cc1cc(C)nc(NS(=O)(=O)c2ccc(NC(=O)c3ccc4c(c3)OCO4)cc2)n1 | 4.4%[38.3 µM] | 25.1µM* | ? | 3.3 | -5.9%[46.1 µM] | -26.3
COc1ccc(NC(=O)CNc2ccc(C#N)cc2)cc1 | -3.8% | 22.4µM* | . | . | 7.9% | .
CC1(C)CC(=O)C2=C(C1)Nc1cc3c(cc1C2c1ccc(F)cc1)OCO3 (configuration not stated) | -19.0%[38.3 µM] | ? | ? | -8.5 | -28.0%[46.1 µM] | 30.7
COc1ccc(C(=O)Oc2cc3c4c(c2)C(C)=CC(C)(C)N4C(=O)C3=O)cc1OC | 4.7% | ? | 31.6µM* | 0.1 | 19.2% | -20.7
COc1cc([N+](=O)[O-])ccc1-c1ccc(C(=O)Nc2ccc(NC(C)=O)cc2)o1 | 3.7% | 0.891µM* | 28.2µM* | . | -6.8% | 58.2
CCN(CC)S(=O)(=O)c1cccc(-c2nnc(SCC(=O)NCCC3=CCCCC3)n2N)c1 | 13.6%[38.3 µM] | ? | -2.4% | 5.4 | -3.7%[46.1 µM] | -17.2
